Reference: PubChem BioAssay

Assay: Pseudomonas biofilm growth suppression – PAO1 strain, BacTiter-Glo luminescence, LB-PBS, primary screen (AID 1144)
Conditions: P. aeruginosa PAO1 biofilm, 12 h, higher = more signal; call rule not given here

z-score, inactive:
CO[C@H]1COC(=O)[C@H](CCSC)NC(=O)CC=C[C@@H](C)[C@H](OC)COC(=O)[C@@H](OCc2ccccc2)C=C[C@@H]1C -0.128, COC(=O)[C@H](C)NC(=O)CCC1CC(OC(=O)NCCc2ccc(F)cc2)CC2(CCCC(COC(=O)NCCc3ccccc3OC)O2)O1 (some centres not stated) 0.351, CC(C)CN1CCc2nc(-c3ccccc3)c3c(c2C1)CO[C@@H](C)C3 -0.876, CC(C)[C@@H](OCc1ccccc1)[C@H](C)CON=C1[C@H]2CCn3c(=O)n(-c4ccccc4)c(=O)n3[C@H]2[C@H](O)[C@@H]2O[C@H]12 1.21, CON=C(C)CCN1CCc2nc(-c3ccccc3)c(-c3ccccc3)cc2C1 -0.925, COc1ccc(OC[C@H]2CN3[C@@H](CC[C@@H](C)[C@@H]3c3ccc(Br)cc3)C(=O)O2)cc1 -0.225, O=C(NN=C1C[C@@H](O)[C@@H](O)[C@@H]2[C@@H]3C(=O)N(c4ccc(F)cc4F)C(=O)[C@@H]3CC[C@H]12)OCc1ccccc1 0.0604, COC(=O)[C@H](C)NC(=O)CCC1CC(OC(=O)NCc2cccc3ccccc23)CC2(CCCC(COC(=O)NCc3ccccc3)O2)O1 (some centres not stated) -1.33, O=C1C2=CC[C@H]3C(=O)N(C4CCCCC4)C(=O)[C@H]3[C@H]2[C@H](O)[C@@H]2O[C@H]12 -0.366, C#CCCCON=C1C[C@@H](O)[C@@H](O)[C@@H]2[C@@H]3C(=O)N(C[C@@H]4CCCO4)C(=O)[C@@H]3CC[C@H]12 0.428, O=C1[C@H]2CCn3c(=O)n(-c4ccccc4)c(=O)n3[C@H]2[C@H](O)[C@@H]2O[C@H]12 0.102, CC(=O)OC[C@H]1O[C@H](CC=NOCC[C@@H]2C=C[C@H](OC(C)=O)[C@@H](COC(C)=O)O2)C=C[C@@H]1OC(C)=O -0.358, CCCNC(=O)OC[C@H]1O[C@H](CCON=C[C@@H](C)[C@H](OCc2ccccc2)C(C)C)C=C[C@@H]1Oc1ccc(OC)cc1 -0.107, CC(CCC(=O)OC[C@H]1O[C@H](C#Cc2ccccc2)C=C[C@@H]1Oc1ccc(C)cc1)=NOC(C)CN1CCCCc2nc(C)c(C)cc21 (some centres not stated) 0.455, CCN1C(=O)[C@H]2[C@H]3[C@H](O)[C@H](O)CC(=NNC(=O)OCc4ccccc4)[C@H]3CC[C@H]2C1=O 0.877, CO[C@@H](C(C)C)[C@@H](C)C1OC(=O)CC1O (some centres not stated) 0.446, CC(C)=NOC(C)CN1CCCc2nc(C)c(C)cc21 (configuration not stated) -0.905, CO[C@@H]1[C@H](O)CO[C@H]1C=Cc1ccccc1 0.165, COc1ccc(O[C@H]2C=C[C@@H](C#Cc3ccccc3)O[C@@H]2CO)cc1 0.451, CC(CCC(=O)OC[C@H]1O[C@H](C#Cc2ccccc2)C=C[C@@H]1Oc1ccc(C)cc1)=NOC[C@@H](C)[C@H](OCc1ccccc1)C(C)C -0.193, CC(CCN1CCc2nc(-c3ccccc3)c(-c3ccccc3)cc2C1)=NOC(C)CN1CCCc2nc(C)c(C)cc21 (configuration not stated) 0.25, CCOC(=O)[C@H](CC(C)C)NC(=O)CCC1CC(OC(=O)NCc2ccc3c(c2)OCO3)CC2(CCCC(COC(=O)NCCc3ccc(Cl)cc3)O2)O1 (some centres not stated) -0.0985, CC(=O)OC[C@H]1O[C@@H](ON=C(C)CCC(=O)OC[C@H]2O[C@H](C#Cc3ccccc3)C=C[C@@H]2Oc2ccc(C)cc2)[C@H](OC(C)=O)[C@@H](OC(C)=O)[C@@H]1OC(C)=O -0.238, CC(C)CON=C1C[C@@H](O)[C@@H](O)[C@@H]2[C@@H]3C(=O)N(c4ccc(F)cc4F)C(=O)[C@@H]3CC[C@@H]12 -0.419, CCOC(=O)CCN1C(=O)[C@H]2[C@H]3[C@H](O)[C@H](O)CC(=NO[C@@H]4O[C@H](CO)[C@@H](O)[C@H](O)[C@H]4O)[C@H]3CC[C@H]2C1=O 0.132, CCOC(=O)[C@H](Cc1ccccc1)NC(=O)CCC1CC(OC(=O)NCc2cccc3ccccc23)CC2(CCCC(COC(=O)NCCc3ccc(Cl)cc3)O2)O1 (some centres not stated) -1.39, CCN1C(=O)[C@H]2[C@H]3[C@H](O)[C@H](O)CC(=NOC[C@@H](O)COCc4ccco4)[C@H]3CC[C@H]2C1=O -0.388
